# Measurements reported in paper PMC7862700, “An all-to-all approach to the identification of sequence-specific readers for epigenetic DNA modifications on cytosine”.
# Assays:
# Experiment in all cases: DAPPL (digital affinity profiling via proximity ligation, sequencing); 10 mM Tris-HCl pH 7.5, 50 mM NaCl, 1 mM DTT, 4% glycerol, room temperature, 30 min; GST-TFs on glutathione beads, 16-mer random dsDNA library, 0.1% formaldehyde crosslink after washing; high values mean tight binding
# [1] = molecular target: T1, FLI1 (Homo sapiens, UniProt Q01543 1-452); conditions: protein: recombinant; tags: N-terminal GST; dsDNA, one strand shown
# T1 sequence: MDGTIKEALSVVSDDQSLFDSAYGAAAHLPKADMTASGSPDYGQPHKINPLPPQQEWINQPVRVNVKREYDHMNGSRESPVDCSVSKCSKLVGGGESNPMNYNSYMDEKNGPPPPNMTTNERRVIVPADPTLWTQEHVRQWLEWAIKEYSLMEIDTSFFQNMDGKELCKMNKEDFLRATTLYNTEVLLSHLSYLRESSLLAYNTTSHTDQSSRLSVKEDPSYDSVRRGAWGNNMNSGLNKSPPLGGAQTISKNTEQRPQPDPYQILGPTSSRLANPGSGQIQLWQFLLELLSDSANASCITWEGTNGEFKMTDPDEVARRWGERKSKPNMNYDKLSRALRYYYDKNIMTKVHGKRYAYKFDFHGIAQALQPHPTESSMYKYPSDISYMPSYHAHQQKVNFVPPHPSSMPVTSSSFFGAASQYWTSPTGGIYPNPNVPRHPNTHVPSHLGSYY
# Procedure, shortened: (§1)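 Beads coated with glutathione captured GST-fused human transcription factors that had been expressed in yeast, and the factors were then given DNA barcodes and pooled with a tag-only sample. The pools were incubated with 200 nmole of a random double-stranded 16-mer DNA library in Tris/NaCl/DTT/glycerol buffer for 30 min at room temperature, washed, crosslinked with 0.1% formaldehyde and proximity-ligated with BsaI/T4 ligase at 37 °C for 1 h. PCR amplification and Illumina NextSeq500 sequencing came last. Binding signal is each hexamer's read frequency for a factor divided by its frequency for the tag-only sample.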
# [2] = molecular target: T2, ELK1 (Homo sapiens, UniProt P19419 1-428); conditions: protein: recombinant; tags: N-terminal GST; dsDNA, one strand shown
# T2 sequence: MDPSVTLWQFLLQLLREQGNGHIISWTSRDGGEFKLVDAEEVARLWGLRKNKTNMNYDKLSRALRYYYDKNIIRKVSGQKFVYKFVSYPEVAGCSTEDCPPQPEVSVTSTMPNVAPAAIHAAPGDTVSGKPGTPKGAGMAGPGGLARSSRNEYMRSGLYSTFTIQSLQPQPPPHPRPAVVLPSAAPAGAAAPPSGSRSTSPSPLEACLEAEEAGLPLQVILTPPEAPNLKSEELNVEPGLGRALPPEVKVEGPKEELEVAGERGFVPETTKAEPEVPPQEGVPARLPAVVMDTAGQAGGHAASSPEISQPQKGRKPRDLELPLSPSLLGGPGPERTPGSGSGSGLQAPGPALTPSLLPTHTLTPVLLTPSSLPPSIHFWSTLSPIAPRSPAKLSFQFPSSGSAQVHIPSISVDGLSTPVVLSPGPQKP
# Procedure, shortened: as §1
# [3] = molecular target: T3, GABPA (Homo sapiens, UniProt Q06546 1-454); conditions: protein: recombinant; tags: N-terminal GST; dsDNA, one strand shown
# T3 sequence: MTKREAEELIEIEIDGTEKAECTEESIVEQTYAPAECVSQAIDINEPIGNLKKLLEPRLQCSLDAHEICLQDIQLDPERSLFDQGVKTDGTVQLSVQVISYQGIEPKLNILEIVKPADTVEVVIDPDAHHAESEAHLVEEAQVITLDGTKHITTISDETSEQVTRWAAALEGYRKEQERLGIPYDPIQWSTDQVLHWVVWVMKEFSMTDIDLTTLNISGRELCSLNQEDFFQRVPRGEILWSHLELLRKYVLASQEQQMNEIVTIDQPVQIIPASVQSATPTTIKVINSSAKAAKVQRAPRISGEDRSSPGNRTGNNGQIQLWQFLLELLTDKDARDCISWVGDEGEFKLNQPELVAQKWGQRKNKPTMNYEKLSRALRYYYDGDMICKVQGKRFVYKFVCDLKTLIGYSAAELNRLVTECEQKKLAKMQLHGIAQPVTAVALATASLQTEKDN
# Procedure, shortened: as §1
# [4] = molecular target: T4, ERG (Homo sapiens, UniProt P11308 1-479); conditions: protein: recombinant; tags: N-terminal GST; dsDNA, one strand shown
# T4 sequence: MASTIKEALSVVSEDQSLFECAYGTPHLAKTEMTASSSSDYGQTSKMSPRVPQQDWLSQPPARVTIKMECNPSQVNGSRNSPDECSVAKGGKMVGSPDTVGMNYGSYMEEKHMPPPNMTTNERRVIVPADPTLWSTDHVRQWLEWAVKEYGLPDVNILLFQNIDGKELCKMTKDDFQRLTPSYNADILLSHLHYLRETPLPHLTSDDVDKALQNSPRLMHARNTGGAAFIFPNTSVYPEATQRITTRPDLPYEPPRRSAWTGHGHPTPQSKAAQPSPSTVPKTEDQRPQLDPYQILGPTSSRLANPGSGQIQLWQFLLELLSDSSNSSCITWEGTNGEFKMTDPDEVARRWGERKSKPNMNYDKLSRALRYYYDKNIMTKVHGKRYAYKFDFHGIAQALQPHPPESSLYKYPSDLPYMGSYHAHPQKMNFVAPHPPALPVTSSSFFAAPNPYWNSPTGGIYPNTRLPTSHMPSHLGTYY
# Procedure, shortened: as §1
# [5] = molecular target: ELF1 (Homo sapiens, UniProt P32519 1-619); conditions: protein: recombinant; tags: N-terminal GST; dsDNA, one strand shown
# ELF1, sequence (P32519 whole entry): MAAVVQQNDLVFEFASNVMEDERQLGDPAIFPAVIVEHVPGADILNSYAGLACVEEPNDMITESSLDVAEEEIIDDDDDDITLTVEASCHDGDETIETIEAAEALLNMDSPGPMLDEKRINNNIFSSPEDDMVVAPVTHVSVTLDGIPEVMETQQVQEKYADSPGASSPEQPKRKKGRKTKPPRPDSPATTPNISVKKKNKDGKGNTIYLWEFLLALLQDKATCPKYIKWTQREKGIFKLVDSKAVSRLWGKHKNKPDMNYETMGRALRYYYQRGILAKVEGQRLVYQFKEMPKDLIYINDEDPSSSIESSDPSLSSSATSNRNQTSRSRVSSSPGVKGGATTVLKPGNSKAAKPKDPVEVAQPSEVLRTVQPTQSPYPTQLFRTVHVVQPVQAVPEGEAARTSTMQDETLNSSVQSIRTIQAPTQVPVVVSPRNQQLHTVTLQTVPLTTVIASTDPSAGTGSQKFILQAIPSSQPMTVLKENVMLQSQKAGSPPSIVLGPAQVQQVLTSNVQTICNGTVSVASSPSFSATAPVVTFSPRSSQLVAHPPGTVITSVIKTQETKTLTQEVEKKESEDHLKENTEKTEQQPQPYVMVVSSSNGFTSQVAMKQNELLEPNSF
# Procedure, shortened: as §1
# [6] = molecular target: T5, EHF (Homo sapiens, UniProt Q9NZC4 1-300); conditions: protein: recombinant; tags: N-terminal GST; dsDNA, one strand shown
# T5 sequence: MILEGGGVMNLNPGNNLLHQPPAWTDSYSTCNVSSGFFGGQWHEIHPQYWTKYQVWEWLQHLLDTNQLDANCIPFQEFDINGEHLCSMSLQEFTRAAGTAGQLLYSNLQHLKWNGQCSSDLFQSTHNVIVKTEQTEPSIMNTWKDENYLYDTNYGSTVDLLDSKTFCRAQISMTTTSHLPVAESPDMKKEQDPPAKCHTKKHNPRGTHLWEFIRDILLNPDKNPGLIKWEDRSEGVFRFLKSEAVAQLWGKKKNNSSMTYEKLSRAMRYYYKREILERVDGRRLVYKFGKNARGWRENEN
# Procedure, shortened: as §1
# [7] = molecular target: SPI1 (Homo sapiens, UniProt P17947 1-270); conditions: protein: recombinant; tags: N-terminal GST; dsDNA, one strand shown
# Procedure, shortened: as §1
# [8] = molecular target: SPIB (Homo sapiens, UniProt Q01892 1-262); conditions: protein: recombinant; tags: N-terminal GST; dsDNA, one strand shown
# SPIB, sequence (Q01892 whole entry): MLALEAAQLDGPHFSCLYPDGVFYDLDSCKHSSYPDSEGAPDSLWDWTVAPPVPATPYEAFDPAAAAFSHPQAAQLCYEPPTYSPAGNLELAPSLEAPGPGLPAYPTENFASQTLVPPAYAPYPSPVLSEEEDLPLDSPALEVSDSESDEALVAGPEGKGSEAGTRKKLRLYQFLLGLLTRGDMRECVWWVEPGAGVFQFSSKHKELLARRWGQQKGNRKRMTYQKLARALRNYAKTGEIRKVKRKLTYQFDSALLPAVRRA
# Procedure, shortened: as §1
# [9] = molecular target: T6, ELK3 (Homo sapiens, UniProt P41970 1-407); conditions: protein: recombinant; tags: N-terminal GST; dsDNA, one strand shown
# T6 sequence: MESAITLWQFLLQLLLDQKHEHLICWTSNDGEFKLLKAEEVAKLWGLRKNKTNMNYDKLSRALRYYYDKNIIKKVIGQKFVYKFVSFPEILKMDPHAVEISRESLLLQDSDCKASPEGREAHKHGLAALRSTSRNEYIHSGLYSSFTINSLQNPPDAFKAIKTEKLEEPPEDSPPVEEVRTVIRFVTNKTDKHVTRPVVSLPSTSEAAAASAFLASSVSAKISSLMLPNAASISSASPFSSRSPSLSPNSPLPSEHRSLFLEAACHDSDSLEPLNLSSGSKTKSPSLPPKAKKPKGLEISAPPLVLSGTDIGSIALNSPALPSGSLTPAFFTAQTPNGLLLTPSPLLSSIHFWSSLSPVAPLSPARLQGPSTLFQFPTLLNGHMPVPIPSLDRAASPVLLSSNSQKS
# Procedure, shortened: as §1
# [10] = molecular target: T7, FEV (Homo sapiens, UniProt Q99581 1-238); conditions: protein: recombinant; tags: N-terminal GST; dsDNA, one strand shown
# T7 sequence: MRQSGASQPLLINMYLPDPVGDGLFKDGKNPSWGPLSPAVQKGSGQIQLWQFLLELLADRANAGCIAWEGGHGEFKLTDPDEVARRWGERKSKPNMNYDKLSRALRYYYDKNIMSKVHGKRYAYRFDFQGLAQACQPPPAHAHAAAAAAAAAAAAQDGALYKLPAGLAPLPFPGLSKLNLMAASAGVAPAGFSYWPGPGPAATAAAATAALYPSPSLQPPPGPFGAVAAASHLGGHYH
# Procedure, shortened: as §1
# [11] = molecular target: ETV5 (Homo sapiens, UniProt P41161 1-510); conditions: protein: recombinant; tags: N-terminal GST; dsDNA, one strand shown
# ETV5, sequence (P41161 whole entry): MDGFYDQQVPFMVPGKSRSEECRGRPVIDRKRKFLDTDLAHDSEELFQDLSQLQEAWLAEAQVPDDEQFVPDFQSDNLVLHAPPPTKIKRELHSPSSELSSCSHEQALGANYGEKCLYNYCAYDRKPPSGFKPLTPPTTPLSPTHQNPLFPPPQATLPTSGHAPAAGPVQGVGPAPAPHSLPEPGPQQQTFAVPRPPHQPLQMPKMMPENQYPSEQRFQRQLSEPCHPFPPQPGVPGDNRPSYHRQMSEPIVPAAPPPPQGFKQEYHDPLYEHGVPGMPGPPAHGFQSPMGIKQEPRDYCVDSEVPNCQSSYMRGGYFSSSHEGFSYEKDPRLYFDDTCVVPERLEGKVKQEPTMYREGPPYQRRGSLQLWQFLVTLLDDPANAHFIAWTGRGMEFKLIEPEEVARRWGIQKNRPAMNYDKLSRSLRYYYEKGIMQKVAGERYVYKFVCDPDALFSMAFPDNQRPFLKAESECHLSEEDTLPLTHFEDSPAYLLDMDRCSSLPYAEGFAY
# Procedure, shortened: as §1
# [12] = molecular target: HSF1 (Homo sapiens, UniProt Q00613 1-529); conditions: protein: recombinant; tags: N-terminal GST; chain copies: 3; dsDNA, one strand shown
# HSF1, sequence (Q00613 whole entry): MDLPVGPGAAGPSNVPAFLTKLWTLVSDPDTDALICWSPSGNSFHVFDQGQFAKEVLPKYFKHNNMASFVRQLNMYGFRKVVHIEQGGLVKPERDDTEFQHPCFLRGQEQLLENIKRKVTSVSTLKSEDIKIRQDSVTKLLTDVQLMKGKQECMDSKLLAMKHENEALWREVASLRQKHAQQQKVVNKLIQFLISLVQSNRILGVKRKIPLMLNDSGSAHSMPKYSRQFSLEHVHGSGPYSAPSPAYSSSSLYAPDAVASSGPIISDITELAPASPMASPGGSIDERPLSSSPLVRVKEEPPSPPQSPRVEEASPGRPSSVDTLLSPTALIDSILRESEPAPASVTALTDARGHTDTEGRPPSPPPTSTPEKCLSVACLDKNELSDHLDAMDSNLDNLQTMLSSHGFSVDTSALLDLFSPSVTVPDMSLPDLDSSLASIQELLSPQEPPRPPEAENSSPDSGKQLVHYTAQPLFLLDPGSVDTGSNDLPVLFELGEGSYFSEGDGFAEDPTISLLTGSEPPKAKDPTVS
# Procedure, shortened: as §1
# [13] = molecular target: T8, SPIC (Homo sapiens, UniProt Q8N5J4 1-248); conditions: protein: recombinant; tags: N-terminal GST; dsDNA, one strand shown
# T8 sequence: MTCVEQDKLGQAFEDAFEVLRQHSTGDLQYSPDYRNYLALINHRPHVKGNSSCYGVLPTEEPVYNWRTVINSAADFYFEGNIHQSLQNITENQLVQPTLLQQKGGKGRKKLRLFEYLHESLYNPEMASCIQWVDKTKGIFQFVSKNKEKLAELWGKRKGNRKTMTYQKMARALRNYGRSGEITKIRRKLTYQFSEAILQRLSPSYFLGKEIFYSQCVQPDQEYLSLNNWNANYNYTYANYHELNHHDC
# Procedure, shortened: as §1
# [14] = molecular target: ELF4 (Homo sapiens, UniProt Q99607 1-663); conditions: protein: recombinant; tags: N-terminal GST; dsDNA, one strand shown
# ELF4, sequence (Q99607 whole entry): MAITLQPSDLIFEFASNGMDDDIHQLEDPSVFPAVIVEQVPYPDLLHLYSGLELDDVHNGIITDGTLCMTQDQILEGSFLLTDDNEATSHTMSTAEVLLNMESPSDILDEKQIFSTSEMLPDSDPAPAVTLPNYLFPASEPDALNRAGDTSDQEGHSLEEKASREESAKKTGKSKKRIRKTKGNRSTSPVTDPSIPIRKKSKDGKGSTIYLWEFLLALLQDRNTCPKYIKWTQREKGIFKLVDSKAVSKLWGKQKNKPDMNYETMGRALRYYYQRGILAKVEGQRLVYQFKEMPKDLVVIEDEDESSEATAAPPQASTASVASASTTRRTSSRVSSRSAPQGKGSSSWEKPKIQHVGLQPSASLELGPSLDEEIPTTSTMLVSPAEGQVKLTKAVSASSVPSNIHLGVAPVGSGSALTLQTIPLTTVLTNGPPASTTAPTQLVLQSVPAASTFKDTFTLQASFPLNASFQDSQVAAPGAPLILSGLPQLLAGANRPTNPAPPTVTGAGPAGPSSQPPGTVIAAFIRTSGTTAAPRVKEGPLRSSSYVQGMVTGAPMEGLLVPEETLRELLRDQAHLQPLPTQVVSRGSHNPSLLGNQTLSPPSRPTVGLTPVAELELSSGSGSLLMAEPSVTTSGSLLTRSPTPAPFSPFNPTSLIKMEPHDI
# Procedure, shortened: as §1
# [15] = molecular target: T9, ELK4 (Homo sapiens, UniProt P28324-2 1-405); conditions: protein: recombinant; tags: N-terminal GST; dsDNA, one strand shown
# T9 sequence: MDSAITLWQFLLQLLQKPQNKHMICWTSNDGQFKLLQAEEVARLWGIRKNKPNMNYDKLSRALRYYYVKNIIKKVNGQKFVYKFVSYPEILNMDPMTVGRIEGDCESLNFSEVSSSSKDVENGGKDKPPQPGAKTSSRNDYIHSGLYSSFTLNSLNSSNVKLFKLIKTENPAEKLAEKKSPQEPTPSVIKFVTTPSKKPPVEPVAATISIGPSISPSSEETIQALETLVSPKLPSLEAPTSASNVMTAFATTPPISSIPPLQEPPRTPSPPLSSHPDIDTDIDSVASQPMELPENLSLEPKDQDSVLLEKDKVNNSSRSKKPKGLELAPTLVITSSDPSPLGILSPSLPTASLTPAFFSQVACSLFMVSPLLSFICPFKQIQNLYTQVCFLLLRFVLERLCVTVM
# Procedure, shortened: as §1
# [16] = molecular target: T10, ETV2 (Homo sapiens, UniProt O00321 1-342); conditions: protein: recombinant; tags: N-terminal GST; dsDNA, one strand shown
# T10 sequence: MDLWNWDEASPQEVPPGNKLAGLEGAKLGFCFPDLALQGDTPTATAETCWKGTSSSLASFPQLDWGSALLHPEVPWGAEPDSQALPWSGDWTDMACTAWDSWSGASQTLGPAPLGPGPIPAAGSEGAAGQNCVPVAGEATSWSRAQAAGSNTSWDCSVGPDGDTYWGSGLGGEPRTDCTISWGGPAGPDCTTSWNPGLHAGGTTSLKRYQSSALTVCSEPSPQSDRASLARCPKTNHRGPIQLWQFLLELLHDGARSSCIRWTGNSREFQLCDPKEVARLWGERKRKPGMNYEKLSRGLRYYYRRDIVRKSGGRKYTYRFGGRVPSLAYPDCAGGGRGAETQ
# Procedure, shortened: as §1
# [17] = molecular target: T11, ELF3 (Homo sapiens, UniProt P78545 1-371); conditions: protein: recombinant; tags: N-terminal GST; dsDNA, one strand shown
# T11 sequence: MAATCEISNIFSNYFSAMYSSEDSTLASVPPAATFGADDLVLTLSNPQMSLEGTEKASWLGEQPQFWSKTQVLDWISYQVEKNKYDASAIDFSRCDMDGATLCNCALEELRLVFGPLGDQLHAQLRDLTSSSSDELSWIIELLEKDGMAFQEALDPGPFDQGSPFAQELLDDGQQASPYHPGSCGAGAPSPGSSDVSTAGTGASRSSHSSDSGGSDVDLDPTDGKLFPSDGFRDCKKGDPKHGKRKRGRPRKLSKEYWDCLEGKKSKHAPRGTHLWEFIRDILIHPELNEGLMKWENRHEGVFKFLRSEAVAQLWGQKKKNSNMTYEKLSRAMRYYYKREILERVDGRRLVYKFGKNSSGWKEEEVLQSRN
# Procedure, shortened: as §1
# [18] = molecular target: CRX (Homo sapiens, UniProt O43186 1-299); conditions: protein: recombinant; tags: N-terminal GST; dsDNA, one strand shown
# CRX, sequence (O43186 whole entry): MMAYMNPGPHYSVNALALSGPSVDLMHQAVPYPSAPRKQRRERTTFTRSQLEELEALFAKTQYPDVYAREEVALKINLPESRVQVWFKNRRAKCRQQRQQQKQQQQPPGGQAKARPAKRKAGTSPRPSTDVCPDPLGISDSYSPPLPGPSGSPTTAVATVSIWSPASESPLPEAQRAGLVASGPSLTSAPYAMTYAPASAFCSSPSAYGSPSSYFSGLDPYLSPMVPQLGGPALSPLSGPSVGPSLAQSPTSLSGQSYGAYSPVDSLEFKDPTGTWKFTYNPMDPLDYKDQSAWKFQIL
# Procedure, shortened: as §1
# [19] = molecular target: ETV1 (Homo sapiens, UniProt P50549 1-477); conditions: protein: recombinant; tags: N-terminal GST; dsDNA, one strand shown
# ETV1, sequence (P50549 whole entry): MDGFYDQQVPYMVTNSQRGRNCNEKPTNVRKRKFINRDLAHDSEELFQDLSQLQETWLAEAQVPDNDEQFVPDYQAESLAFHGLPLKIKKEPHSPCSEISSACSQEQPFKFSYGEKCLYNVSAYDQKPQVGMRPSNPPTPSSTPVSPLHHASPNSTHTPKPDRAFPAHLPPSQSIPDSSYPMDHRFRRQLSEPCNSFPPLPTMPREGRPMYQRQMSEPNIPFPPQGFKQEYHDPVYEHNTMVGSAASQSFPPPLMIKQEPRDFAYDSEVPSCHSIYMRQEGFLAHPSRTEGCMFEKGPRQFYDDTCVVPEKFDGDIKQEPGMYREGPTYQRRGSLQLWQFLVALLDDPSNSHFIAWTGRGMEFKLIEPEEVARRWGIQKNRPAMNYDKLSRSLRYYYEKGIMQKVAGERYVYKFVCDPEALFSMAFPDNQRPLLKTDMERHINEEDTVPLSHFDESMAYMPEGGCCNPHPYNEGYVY
# Procedure, shortened: as §1
sequence,measurement,setting,value
TCAACT,binding signal,[1],"1.31 fold enrichment (6-mer frequency, TF over GST control)"
same,binding signal,[2],"1.31 fold enrichment (6-mer frequency, TF over GST control)"
same,binding signal,[3],"1.34 fold enrichment (6-mer frequency, TF over GST control)"
same,binding signal,[4],"1.31 fold enrichment (6-mer frequency, TF over GST control)"
same,binding signal,[5],"1.31 fold enrichment (6-mer frequency, TF over GST control)"
same,binding signal,[6],"1.35 fold enrichment (6-mer frequency, TF over GST control)"
same,binding signal,[7],"1.36 fold enrichment (6-mer frequency, TF over GST control)"
same,binding signal,[8],"1.3 fold enrichment (6-mer frequency, TF over GST control)"
same,binding signal,[9],"1.22 fold enrichment (6-mer frequency, TF over GST control)"
same,binding signal,[10],"1.36 fold enrichment (6-mer frequency, TF over GST control)"
same,binding signal,[11],"1.26 fold enrichment (6-mer frequency, TF over GST control)"
same,binding signal,[12],"1.2 fold enrichment (6-mer frequency, TF over GST control)"
same,binding signal,[13],"1.32 fold enrichment (6-mer frequency, TF over GST control)"
same,binding signal,[14],"1.27 fold enrichment (6-mer frequency, TF over GST control)"
same,binding signal,[15],"1.36 fold enrichment (6-mer frequency, TF over GST control)"
same,binding signal,[16],"1.41 fold enrichment (6-mer frequency, TF over GST control)"
same,binding signal,[17],"1.37 fold enrichment (6-mer frequency, TF over GST control)"
same,binding signal,[18],"1.34 fold enrichment (6-mer frequency, TF over GST control)"
same,binding signal,[19],"1.26 fold enrichment (6-mer frequency, TF over GST control)"
